Reference: PubChem BioAssay (NCI)
Compounds without any hit were thinned out: in the full panel of roughly 83,000, 20% have a hit.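 Growth was measured after 48 h exposure to one concentration of compound in 96-well plates. Values under 10 count as active.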 Activity calls are given as the source filed them.

Key:
Assay in all cases: NCI-60 one-dose screen, 48 h (100 = growth as untreated, 0 = no growth, -100 = all killed)
Settings in all cases: 10 µM unless noted
[1] = tested on: HCT-15 colon
[2] = tested on: HT29 colon
[3] = tested on: SNB-75 CNS
[4] = tested on: SNB-19 CNS
[5] = tested on: U251 CNS
[6] = tested on: PC-3 prostate
[7] = tested on: SK-MEL-5 melanoma
[8] = tested on: UACC-62 melanoma
[9] = tested on: LOX IMVI melanoma
[10] = tested on: SK-MEL-28 melanoma

Measured: growth

O=C(Nc1cccc(-c2nc(-c3ccc(NC(=O)c4cccnc4)cc3Cl)no2)c1)Nc1ccc(NC(=O)C2CC2)c(C(F)(F)F)c1
active: [1] 9.01% | [2] -26.8% | [3] -73.7% | [4] -0.276% | [5] -48% | [6] -65.8% | [7] -92.9% | [8] -81.9% | [9] -93.3% | [10] -83.7%

CCNC(=O)Oc1ccc(/C(=C(/C)c2ccccc2)c2ccc(OCCN3CCCC3)cc2)cc1
inactive: [1] 46.5% | [3] 79.4% | [4] 79% | [5] 58.6% | [6] 64.2% | [7] 25.4% | [8] 83.4% | [9] 18.4% | [10] 56.2%
active: [2] 9.61%

O=C1[C@@H]2Cc3c([nH]c4ccccc34)[C@H](c3c(Cl)cccc3Cl)N2C(=O)CN1C1CCN(Cc2ccccc2)CC1
inactive: [3] 62% | [4] 61.8% | [5] 38.9% | [6] 41.8% | [7] 45.2% | [8] 90.2% | [10] 14.6%
active: [1] -25.7% | [2] 2.12% | [9] -80%

CC(=O)NC(C)(C)C(=O)N1CCC[C@H]1C(=O)NC(C)(C)C(=O)N[C@@H](C)C(=O)NC(C)(C)C(=O)NC(C)(C)C(=O)N[C@@H](CCC(N)=O)C(=O)NC(C)(C)C(=O)N[C@H](C(=O)NC(C)(C)C(=O)NCC(=O)N[C@@H](CC(C)C)C(=O)NC(C)(C)C(=O)N1CCC[C@H]1C(=O)N[C@H](C(=O)NC(C)(C)C(=O)NC(C)(C)C(=O)N[C@@H](CCC(N)=O)C(=O)N[C@@H](CCC(N)=O)C(=O)N[C@H](CO)Cc1ccccc1)C(C)C)C(C)C
inactive: [1] 98.8% [4.25 µM] | [2] 27.4% [4.25 µM] | [3] 18.6% [4.25 µM] | [4] 19.1% [4.25 µM] | [5] 21.8% [4.25 µM] | [6] 14.9% [4.25 µM] | [8] 35% [4.25 µM] | [9] 18.6% [4.25 µM] | [10] 32.1% [4.25 µM]
active: [7] -45.7% [4.25 µM]

O=c1c2c(O)cccc2oc2c3c(cc(O)c12)O[C@H]1OC=C[C@@H]31
inactive: [1] 87.8% | [2] 88.9% | [3] 85.7% | [4] 96.8% | [5] 92.9% | [6] 90.1% | [7] 81.1% | [8] 81% | [9] 87.4% | [10] 108%

CN1CCN(c2nc(-c3csc(-c4ccncc4)n3)cc3ccccc23)CC1
inactive: [1] 17% | [2] 26.5% | [3] 62.5% | [4] 77.6% | [5] 49.1% | [6] 59.8% | [7] 70.4% | [8] 26.6% | [9] 11.4% | [10] 28.8%

O=c1cc(-c2ccccc2)nc2sc(-c3c[nH]c4ccc(Br)cc34)nn12
inactive: [1] 91.6% | [2] 102% | [3] 108% | [4] 88.4% | [5] 100% | [6] 85.4% | [7] 98.9% | [8] 87.4% | [9] 102% | [10] 93.9%

Nc1nc(N)c2c(n1)NC(c1ccccc1)CC(c1ccc(Nc3nc(NCCO)nc(Nc4ccc(Cl)cc4)n3)cc1)=N2 (stereo not given)
active: [1] -58% | [2] -87.6% | [4] -77.1% | [9] -86.1%
inactive: [3] 112% | [5] 11.9% | [6] 15.1% | [7] 55.6% | [8] 96.7% | [10] 109%

CS(=O)(=O)c1ccc(-c2nn(-c3ccccc3)cc2/C=N/NC(=O)c2ccncc2)cc1
inactive: [1] 69.5% | [2] 101% | [3] 89% | [4] 96.5% | [5] 105% | [6] 98.2% | [7] 105% | [8] 82.4% | [9] 101% | [10] 105%

COc1ccc([C@@H]2[C@@H](O)C(=O)N2c2cc(OC)c(OC)c(OC)c2)cc1
inactive: [1] 12.4% | [3] 50.7% | [4] 31.6% | [6] 16.2% | [8] 20.3% | [9] 16.3% | [10] 61%
active: [2] 1.28% | [5] 4.38% | [7] -28.6%

COc1ccccc1N1CCN(C2=NN=C(c3cccc(Cl)c3)c3ccccc3C2)CC1
inactive: [1] 15.8% | [3] 19.7% | [4] 41.2% | [5] 20.7% | [6] 23.5% | [8] 31.6% | [9] 24.8% | [10] 60.7%
active: [2] -3.52% | [7] -6.03%

CS(=O)(=O)c1nccc(-c2c(-c3ccc(F)c(OCCc4ccc(F)cc4)c3)nc3sccn23)n1
inactive: [3] 67.8% | [5] 71.4% | [7] 92.1% | [8] 57.9% | [9] 51.5%
active: [1] -0.659% | [2] 7.43% | [4] 0.358% | [6] -62.2% | [10] -71.5%
